Experimental data from PubChem BioAssay AID1259343 (VanderVen Lab, College of Veterinary Medicine, Cornell …, 2017).
Hit rate of the full screen: of about 6,200 compounds, about 2,900 (47%) were called active. So high a share suggests a set chosen from earlier hits. The list shows a part of the results. Values without a mark were called inactive. Rule as the data show it: active = inhibition above about 50%; inactive = the rest.

Experiment: Mycobacterium tuberculosis growth inhibition, primary screen (AID 1259343)
Conditions: inhibition: at 10 µM, stronger effect = higher value; outcome: 10 uM

Structure (SMILES)	inhibition
COC(=O)c1ccc(COc2ccc(C3C4=C(Nc5nnnn53)C(C(C)(C)C)CCC4)cc2)cc1 (stereo unspecified)	88.6% (active)
Cc1nn(CC(C)C)c2sc(C(=O)NCC3CC3)cc12	3.65%
CCN(CC)C(=O)COC(=O)c1cc(-c2cc(C)sc2C)nc2onc(C)c12	-34.1%
O=C(CCc1nnc(Cc2ccc(-c3ccccc3)cc2)o1)NC1CCc2ccccc21 (stereo unspecified)	62% (active)
O=c1[nH]c(=S)[nH]nc1-c1ccc(F)c(F)c1	80.3% (active)
O=C(CSc1nnc(Cc2ccccc2)o1)c1ccc2ccccc2c1	67.7% (active)
Brc1ccc(Cc2nnnn2CCn2cccn2)cc1	25.9%
Cc1cc(OCC(O)CN(Cc2ccccc2)C(C)(C)C)ccc1[N+](=O)[O-] (stereo unspecified)	0.53%
Oc1c(I)cc2oc3c(c2c1C=NCc1ccncc1)CCCC3	8.12%
Cc1nc2cc(NC(=O)C(C)Oc3ccc(Cl)cc3)ccc2o1 (stereo unspecified)	-4.42%
COc1ccc2c(c1)OCC(C(=O)C(C#N)c1nc3ccccc3o1)C2 (stereo unspecified)	99.3% (active)
COC(=O)c1cccc(OC(=O)c2cc3c(s2)CCCC3)c1	22%
COc1c(-c2coc3cc4c(cc3c2=O)CC(OC(C)=O)C(C)(C)O4)ccc2c1C=CC(C)(C)O2 (stereo unspecified)	77.7% (active)
CCOc1nc(NC(C)c2ccccc2)ncc1Br (stereo unspecified)	28%
Nc1c(C(=O)c2ccc(Br)s2)oc2ccccc12	43.5%
CN=c1scc(-c2ccccc2F)n1N=Cc1ccccc1	-1.69%
N#CC1(NC(=O)COc2ccc(C(=O)c3ccc(F)cc3)cc2)CCCCC1	99.2% (active)
Cc1cc(NC(=O)c2ccccc2)n(-c2nc(C)c(C)c(=O)[nH]2)n1	-21.2%
O=c1oc2c(-c3ccc(Br)cc3)cc(O)cc2s1	48.6%
C=CCSc1nnc(NC(=O)C2CCCCC2)s1	91.9% (active)
O=c1[nH]c2ccccc2c(O)c1Sc1ccccc1	82.5% (active)
CCCn1cc(CNC(=O)c2ccc(Cl)cn2)cn1	-32.2%
Cc1ccc(CSc2nc(=O)n3ccc(C)cc3n2)cc1	24.5%
COc1cccc(-c2cc(N)c(=O)n(Cc3ccc(C(F)(F)F)cc3)n2)c1	22.8%

Structure (SMILES)	inhibition
CC(NC(=O)c1ccc(Cl)c([N+](=O)[O-])c1)c1ccccc1 (stereo unspecified)	100% (active)
CC(C)(C)c1ccc(C(O)c2ncc(-c3ccccc3)[nH]2)cc1 (stereo unspecified)	13.8%
CCNc1nc(=S)[nH]c2ccccc12	-44.3%
Fc1ccc(C2C=C(c3cccs3)Nc3nnnn32)cc1 (stereo unspecified)	51% (active)
Cc1cc(C)n(-c2nc(NC(C)C)nc(NC(C)(C)C)n2)n1	101% (active)
c1ccc2oc(-c3nnn(CC4CCCCO4)n3)cc2c1 (stereo unspecified)	91% (active)
O=C(NC1CCc2ccccc21)c1ccc(-c2ccc3c(c2)OCCO3)s1 (stereo unspecified)	34.8%
COc1cccc2c1OC(c1ccccn1)N1N=C(c3ccccc3)CC21 (stereo unspecified)	-22.4%
O=C1/C(=C/c2cc3ccccc3o2)Oc2cc(O)ccc21	3.03%
O=[N+]([O-])c1ccc(NN=C2CCCCCCC2)cc1	88.4% (active)
Nc1nc(-c2ccc(I)cc2)cs1	inactive
COc1ccc(N2C(=O)C3N=NN(Cc4cc(C)ccc4C)C3C2=O)cc1Cl (stereo unspecified)	-29.4%
CCNC(=S)Nc1ccc(NC(=S)NCC)cc1	63.7% (active)
COc1ccc(Oc2ccc(C(=O)NCCN3CCNC3=O)cc2)cc1	73.9% (active)
Nc1ccc(Cl)c(-c2nc3cc(Cl)ccc3o2)c1	30%
FC(F)(F)c1ccccc1CCNc1nncc(-c2ccccc2)n1	-20%
Cc1nnsc1C(=O)Nc1ccc(C(=O)OC2CCCC2)cc1	-6.8%
COc1cccc(C(=O)Nc2cc(C3CC3)nn2-c2nc(C)cc(=O)[nH]2)c1OC	99.8% (active)
CCN(CC)c1ccc(-c2n[nH]c(=S)o2)cc1	-4.83%
NC(=S)c1cccc(Br)c1	22.8%
COC(=O)c1ccc(Cn2ncc(Cl)c(Cl)c2=O)o1	75.5% (active)
CCOc1ccc(-c2ccc(=O)n(Cc3ccc(F)cc3)n2)cc1	90.8% (active)
Cc1ccc(-c2csc(SCC(=O)NC(C)(C#N)C3CC3)n2)cc1 (stereo unspecified)	0.22%
CN(CCOc1ccccc1)C(=O)c1cc(COc2c(F)cccc2F)on1	84.2% (active)

Structure (SMILES)	inhibition
C#CCCC(C#N)(C#N)c1ncc(-c2ccc(OC)cc2)cn1	43%
O=[N+]([O-])c1cc(Br)c(O)c(Br)c1	98.7% (active)
O=C1/C(=C/c2cccs2)C(c2cccs2)Oc2ccccc21 (stereo unspecified)	33%
CC(NC(=O)c1cccnc1N1CCCCC1)c1ccc(C#N)cc1 (stereo unspecified)	4.4%
Fc1ccccc1N1CCN(Cc2nc(Cc3ccccc3Cl)no2)CC1	inactive
O=S(=O)(Nc1nc2ccccc2s1)c1cccs1	-38.3%
Oc1ccc(Oc2ncc(Cl)cc2Cl)cc1	38.9%
Cc1ccc(S(=O)(=O)N(C)CCOc2ccccc2C)s1	55.1% (active)
COc1c(Br)cc(Cl)cc1NCc1c(C)noc1C	14%
Oc1ccc(-c2nc3cc(Cl)ccc3s2)cc1	36.2%
Cc1ccc(-c2nc(COC(=O)c3cc(Cl)c[nH]3)cs2)cc1	34.1%
O=c1[nH]c(=S)[nH]c(O)c1N=Nc1ccc(SC(F)F)cc1	99.5% (active)
O=C(CCl)N1CCSC1c1ccccc1F (stereo unspecified)	99.6% (active)
Cc1cc(NCCN(C)C)n2nc(C(F)(F)F)c(-c3ccccc3)c2n1	45%
Cc1ccc(CNc2nc3c(s2)CCCC3)cc1	74% (active)
CC(C)=NNc1nc(Cl)c(C#N)c(Cl)c1Cl	102% (active)
FC(F)(F)c1cc(-c2ccc(Cl)cc2)nc(-n2cccn2)n1	61.6% (active)
CN(CC1CCCO1)S(=O)(=O)c1ccc(C(=O)Nc2ccc3sccc3c2)cc1 (stereo unspecified)	92% (active)
O=c1oc2ccccc2c(O)c1C(c1ccccc1O)c1c(O)c2ccccc2oc1=O	90.2% (active)
CCC1CCCCN1C(=O)c1ccc(-c2ccc(F)cc2)s1 (stereo unspecified)	94.5% (active)
O=C(CCc1ccc(O)cc1)N1CCOC(c2ccc(Cl)cc2)C1 (stereo unspecified)	19.6%
Clc1ccc(Cn2ncc3c(Nc4ccc(Cl)cc4)ncnc32)cc1	9.84%
CC(C)(C)OC(=O)c1cccc(NC2Cc3ccccc3C2)c1	29.1%
